A selection: hits, their analogues and other compounds. The true share with any hit is near 10%.
JMJD2A Tudor inh: blocks the human JMJD2A Tudor domain; AID 504339; AlphaScreen JMJD2A-Tudor / H3K4me3 peptide binding; O75164; actives 4.4% (n = 390,000); Potency, µM (titrated, usually from 114 µM), for inactives: top-dose activity change, negative = inhibition, usual class: inhibitors; also: % is scaled to controls: 0 for no effect and ±100 for the full control effect; nearly all actives have a fitted effect of over 50% in size
GLS inhibitor: glutaminase GLS (human) inhibition; actives 0.21% (n = 410,000); GLS enzymatic activity, qHTS titration; Potency, µM (highest dose often 45.5 µM), inactives show at the top dose activity change, negative = inhibition, hits mostly inhibitors; O94925; also: % is scaled to controls: 0 for no effect and ±100 for the full control effect
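Coupled fluorescence readout: glutamate oxidase/HRP/Amplex Red detect glutamate formed by hKGA from L-glutamine (1 mM solution added). Buffer 45 mM KH2PO4 pH 8.2, 0.02% Tween-20; reads at t0 and 30 min RT.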
BAZ2B inh: BAZ2B (human) inhibition; Q9UIF8; AlphaScreen BAZ2B-H3K14Ac peptide displacement; Potency, µM (series often up to 114 µM), inactives show at the highest dose activity change, negative = inhibition, most hits filed as inhibitors; actives 4.4% (n = 360,000); also: % is scaled to controls: 0 for no effect and ±100 for the full control effect; nearly all actives have a fitted effect of over 60% in size
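In this displacement format the biotinylated H3(5-23) peptide acetylated at Lys14 serves as ligand at 50 nM, with BAZ2B at 50 nM in PBS pH 7.4 containing 0.01% Tween-20. Donor and acceptor beads are 10 ug/mL final.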
HP1b chromo inh: blocks HP1-beta chromodomain binding to methylated histone tails; AlphaScreen HP1-beta / biotin-H3K9me3 peptide binding; Potency, µM (series often up to 114 µM), without a hit: top-dose activity change, negative = inhibition, most hits filed as inhibitors; actives 0.56% (n = 390,000); AID 540317; also: nearly all actives have a fitted effect of over 70% in size
Target sequence (P83916 whole entry, looked up): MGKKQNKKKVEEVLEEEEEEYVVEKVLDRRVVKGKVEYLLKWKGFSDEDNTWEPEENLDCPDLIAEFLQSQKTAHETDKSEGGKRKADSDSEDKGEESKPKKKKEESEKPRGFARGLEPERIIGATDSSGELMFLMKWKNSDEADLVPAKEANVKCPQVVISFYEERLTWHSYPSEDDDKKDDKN
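AlphaScreen: HP1-beta (50 nM) preformed 30 min with biotin-H3(1-18)K9me3 peptide (50 nM) in PBS pH 7.4, 0.01% Tween-20. Compound added for 30 min at RT, then streptavidin donor/nickel chelate acceptor beads (10 ug/mL) for 30 min.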
G9a inh: G9a (human) methyltransferase inhibition; G9a H3K9 monomethylation, AlphaScreen, 2 h; Q96KQ7; actives 8.8% (n = 350,000); Potency, µM (top dose mostly 102 µM), for the others: at the highest dose activity, negative = inhibition, hits mostly inhibitors; AID 504332; also: % is scaled to controls: 0 for no effect and ±100 for the full control effect; nearly all actives have a fitted effect of over 75% in size
Target sequence (Q96KQ7 913-1193 limits assumed): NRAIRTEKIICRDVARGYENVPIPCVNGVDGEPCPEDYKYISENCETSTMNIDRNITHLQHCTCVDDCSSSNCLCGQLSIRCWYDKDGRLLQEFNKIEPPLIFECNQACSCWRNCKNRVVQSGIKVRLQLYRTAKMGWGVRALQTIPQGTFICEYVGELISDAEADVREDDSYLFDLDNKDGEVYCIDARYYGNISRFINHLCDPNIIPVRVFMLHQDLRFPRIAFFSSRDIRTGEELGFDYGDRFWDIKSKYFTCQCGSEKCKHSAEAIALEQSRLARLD
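Methyltransferase reactions run at room temperature for 2 h (20 nM enzyme, 500 nM biotin-H3K9 peptide, 20 uM SAM) after a 15 min compound preincubation; product detected by AlphaScreen beads and anti-H3K9me1 antibody.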
L3MBTL1 block: inhibitors of human L3MBTL1 | Q9Y468 | AlphaScreen L3MBTL1–H3K9me1 peptide binding | Potency, µM (series often up to 57.1 µM), for the others: top-dose activity, negative = inhibition, most hits filed as inhibitors | actives 0.66% (n = 230,000) | AID 485360; also: % is scaled to controls: 0 for no effect and ±100 for the full control effect; nearly all actives have a fitted effect of over 60% in size
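AlphaScreen assay: L3MBTL1 (50 nM final) was preincubated 30 min at room temperature with biotinylated H3(1-15)K9me1 peptide (75 nM final), then 30 min with library compounds; streptavidin donor and nickel chelate acceptor beads (10 ug/mL final) added, 30 min dark.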
An asterisk follows results filed as active; ? = inconclusive; / = no result given; [ ] = another dose, or the depositor's remark. Calls follow the shape of the dose curve; as a rule, active = well fitted curve in the direction sought with a large enough effect; inconclusive = small, poorly fitted or top-dose-only effect, or another doubt; inactive = no such curve, though single readings can be large; an effect the other way counts as inactive or inconclusive. Potency is read from the fitted curve at half-maximal effect.

SMILES	JMJD2A Tudor inh	GLS inhibitor	BAZ2B inh	HP1b chromo inh	G9a inh	L3MBTL1 block
O=C(NCc1ccncc1)C1=NN(c2ccccc2)C(=O)CC1	-15.1%	13.8%	-3.6%	43.9%	25.1µM*	9.0%
CC1=NN(c2ccc(N)cc2)C(=O)C1	-14.5%[11.4 µM]	-4.3%	?	6.8%	8.91µM*	/
COC(=O)c1cc2oc3ccccc3c2n1CC(=O)Nc1ccc(C)c(F)c1	-6.5%	-1.8%	2.9%	30.6%	-2.0%[59 µM]	/
O=C(NCCCn1ccnc1)/C(=C\c1ccco1)NC(=O)c1ccco1	-6.2%	10.4%	89.1µM*	35.5%	?	/
Cc1ccc(NC(=O)CN2C(=O)S/C(=C\c3cc(C)n(-c4cccc(C(=O)O)c4)c3C)C2=O)cc1	56.2µM*	15.3%	44.7µM*	-13.5%	/	-28.8%
C=CCNC(=O)C1CC(=O)N(c2ccc(OCc3ccccc3Cl)cc2)C1 (stereo not given)	-15.1%	4.1%	-6.8%	34.4%	35.2%[59 µM]	-4.2%
CN(C)c1ccc(C(=O)OCC(=O)Nc2cccc(S(=O)(=O)N3CCCC3)c2)cc1	-23.3%	-2.9%	/	4.3%	/	-11.2%
N#Cc1cccc(NC(=O)C2CCN(c3cnccn3)CC2)c1	-14.6%	1.1%	5.3%	34.6%	-5.2%[59 µM]	/
CSCCC(NC(N)=O)C(=O)Nc1cccc(S(=O)(=O)N2CCOCC2)c1 (stereo not given)	10.0%	-13.5%	-2.2%	18.1%	-6.9%	5.4%
Cn1c(=O)c2c(nc(CN3CCN(Cc4ccccc4)CC3)n2Cc2ccc(Cl)cc2)n(C)c1=O	?	7.6%	-26.5%	11.8%	44.7µM*	/
Cc1cc(Br)ccc1NC(=O)C(Cc1ccccc1)NS(=O)(=O)c1ccc(Br)s1 (stereo not given)	-8.6%	-1.6%	5.3%	18.5%	5.7%[59 µM]	/
CN1CCN(c2ncc3c(n2)CCN(Cc2cc(Br)cs2)C3)CC1	56.2µM*	6.8%	?	-1.9%	?	/
c1c2c(cc3sc(N4CCCCC4)nc13)OCO2	-34.9%	-2.6%	?	-31.2%	10µM*	-7.5%
CC(=O)c1ccc(OCC(O)CN2CCN(Cc3ccc4c(c3)OCO4)CC2)cc1 (stereo not given)	63.1µM*	2.4%	-10.2%	48.0%	?	3.8%
CCOc1ccc(S(=O)(=O)NCc2ccc3c(c2)CCN3C(=O)c2ccc(C)cc2)cc1	-25.6%	-7.9%	1.3%	25.3%[57 µM]	9.0%[59 µM]	/
CC(NC(=O)C(=O)N1CCCCC1)C(c1cccs1)N1CCN(c2ccc(F)cc2)CC1 (stereo not given)	-29.7%	10.8%	?	15.4%	?	/
COC(=O)Nc1ccc(S(=O)(=O)N(CCO)CC(F)(F)C(F)F)cc1	8.7%[57.1 µM]	-2.9%	-4.1%	33.8%	23.6%[59 µM]	?
Cc1ccccc1Nc1c(-c2ccco2)nc2c(C)cccn12	?	-1.9%	25.1µM*	?	14.1µM*	/
Cc1ccc(C2=NN(CC(=O)O)C(=O)CC2)cc1	-17.5%	-25.8%	-2.6%	2.4%	44.7µM*	/
COc1ccc(N=Cc2ccc(N(CCC#N)CCC#N)cc2)cc1	-34.7%	14.4%	/	18.7%	/	/
Cc1csc(NC(=O)CSc2nc3[nH]c(=O)cc(O)c3s2)n1	-11.4%	13.9%	/	12.8%[57 µM]	/	/
COc1ccc(OC)c(S(=O)(=O)N2CCN(S(=O)(=O)c3ccc4c(c3)OCCO4)CC2)c1	-13.0%	/	/	/	/	/
O=C(NCc1ccccc1)c1ccc(S(=O)(=O)N2CCCCCC2)cc1	/	0.2%	/	/	/	/
Cc1ccccc1Cn1cc(CCC(=O)NC(C)c2ccccc2)c2ccccc21 (stereo not given)	-16.8%	-3.8%	-1.1%	44.8%	-3.9%[59 µM]	/
Cc1cccc(C)c1NC(=O)Cn1nnc(C(=O)Nc2c(C)cccc2C)c1N	-8.0%	0.3%	/	14.7%	0.5%[59 µM]	/
CN(CC(=O)Nc1ccc(N2CCOCC2)cc1)C(=O)CCNC(=O)c1ccc(Br)cc1	-13.1%	-7.5%	-13.1%	3.4%	44.7µM*	-4.2%
O=C(CSc1ncc(C(=O)O)n1-c1ccc(F)cc1)NCc1ccc2c(c1)OCO2	-7.3%	6.8%	10.1%	22.7%	44.7µM*	-26.3%
